Laboratory results from the antibiotic and cytotoxicity screens of Wong et al. (2023).
Hit rate of the full screen: of about 39,000 compounds, about 1,500 (3.8%) were called active. This excerpt belongs to a sample that is enriched for actives.

system: HSkMC (human skeletal muscle cells); experiment: cytotoxicity call (relative viability < 0.9); conditions: 10 µM

SMILES	cytotoxicity call
Cc1ccc(S(=O)(=O)N(C)C[C@@H]2OCCCC[C@@H](C)Oc3ccc(NC(=O)Nc4ccc(F)cc4)cc3C(=O)N([C@@H](C)CO)C[C@H]2C)cc1	inactive
COc1ccc2c3c([nH]c2c1)[C@H](CO)N(C[C@]13CN(CCc2ccccc2)C1)C(=O)CN1CCOCC1	inactive
O=C(N[C@@H](c1ccccc1)c1ccc2ccccc2n1)C1CCN(CCOc2ccc(Cl)cc2)CC1	inactive
C[C@@H]1CN([C@H](C)CO)C(=O)c2cc(NS(=O)(=O)c3ccc(Cl)cc3)ccc2O[C@@H](C)CCCCO[C@H]1CN(C)Cc1ccc(Cl)c(Cl)c1	active
C[C@H]1CCCCO[C@@H](CN(C)Cc2ccc(C(F)(F)F)cc2)[C@@H](C)CN([C@@H](C)CO)C(=O)c2cc(NS(=O)(=O)c3ccc(Cl)cc3)ccc2O1	inactive
Cc1ccc(S(=O)(=O)N(C)C[C@@H]2Oc3cc(C#Cc4ccncc4)ccc3S(=O)(=O)N([C@@H](C)CO)C[C@@H]2C)cc1	inactive
COc1ccc(S(=O)(=O)Nc2ccc3c(c2)CC(=O)N([C@@H](C)CO)C[C@H](C)[C@H](CN(C)Cc2ccc(Oc4ccccc4)cc2)O3)cc1	active
Cc1noc(C)c1NC(=O)Nc1cccc2c1O[C@H](CN(C)Cc1ccc(Oc3ccccc3)cc1)[C@@H](C)CN([C@@H](C)CO)C2=O	inactive
C[C@H](CO)N1C[C@H](C)[C@@H](CN(C)Cc2ccc(C(F)(F)F)cc2)Oc2c(NC(=O)c3nc4ccccc4s3)cccc2C1=O	inactive
COc1cc(CN2CCC(C(=O)N[C@@H](c3ccc(F)cc3)c3ccc4ccccc4n3)CC2)cc(OC)c1	inactive
COc1ccc(CN(C)C[C@@H]2OCCCC[C@H](C)Oc3ccc(NC(=O)Nc4cccc5ccccc45)cc3C(=O)N([C@H](C)CO)C[C@H]2C)cc1	active
C[C@@H]1CN([C@H](C)CO)C(=O)c2cc(NS(=O)(=O)c3ccc(F)cc3)ccc2O[C@@H](C)CCCCO[C@H]1CN(C)Cc1ccc(Cl)c(Cl)c1	inactive
C[C@@H]1CN([C@@H](C)CO)C(=O)c2c(c3ccccc3n2C)-c2ccccc2CO[C@H]1CN(C)Cc1ccccc1C(F)(F)F	active
CNC(=O)CN1CCO[C@H]2CN(C(=O)c3cnccn3)C[C@@H]21	inactive
C[C@@H]1CCCCO[C@@H](CN(C)S(=O)(=O)c2ccc(F)cc2)[C@@H](C)CN([C@@H](C)CO)C(=O)c2cc(NC(=O)Nc3ccc(F)cc3)ccc2O1	inactive
C[C@@H]1CCCCO[C@H](CN(C)C(=O)Nc2ccc(C(F)(F)F)cc2)[C@H](C)CN([C@H](C)CO)C(=O)c2cc(NS(=O)(=O)c3ccc(Cl)cc3)ccc2O1	inactive
CN1C(=O)c2cc(NC(=O)c3ccc(C(F)(F)F)cc3)ccc2OC[C@@H]2O[C@@H](CC(=O)NC3Cc4ccccc4C3)CC[C@@H]21	inactive
C[C@@H]1CN([C@@H](C)CO)C(=O)c2cccc(NC(=O)Nc3ccccc3)c2O[C@@H]1CN(C)C(=O)Nc1ccc(C(F)(F)F)cc1	inactive
CCOC(=O)c1ccc(O)cc1	inactive
C[C@H]1CN([C@@H](C)CO)C(=O)c2cccc(NC(=O)Nc3ccc4c(c3)OCO4)c2O[C@@H]1CN(C)Cc1ccc(Cl)c(Cl)c1	inactive
CC(C)NC(=O)Nc1cccc2c1O[C@@H](CN(C)S(=O)(=O)c1cccs1)[C@@H](C)CN([C@@H](C)CO)C2=O	inactive

SMILES	cytotoxicity call
C[C@@H]1CCCCO[C@H](CN(C)Cc2ccc(C(=O)Nc3ccccc3N)cc2)[C@@H](C)CN([C@@H](C)CO)C(=O)c2cc(NC(=O)Nc3ccc(C(F)(F)F)cc3)ccc2O1	inactive
C[C@@H]1CN([C@H](C)CO)C(=O)c2cc(NS(=O)(=O)c3ccc(Cl)cc3)ccc2O[C@@H](C)CCCCO[C@@H]1CN(C)C(=O)NC1CCCCC1	inactive
C[C@@H]1CN([C@H](C)CO)C(=O)c2cc(NC(=O)Nc3ccc(C(F)(F)F)cc3)ccc2O[C@@H]1CN(C)Cc1ccc(Cl)c(Cl)c1	active
CCOCCOCCOc1oc(C(=O)NC2CCCCC2)c(-c2ccc(Cl)cc2)c1S(=O)(=O)c1ccc(Cl)cc1	inactive
C[C@H]1CN([C@@H](C)CO)C(=O)Cc2cc(NC(=O)Cc3ccccc3)ccc2O[C@H]1CN(C)Cc1ccc(C(F)(F)F)cc1	inactive
COc1ccc(C#Cc2cnc3c(c2)C(=O)N([C@@H](C)CO)C[C@@H](C)[C@H](CN(C)C(=O)CN(C)C)O3)cc1	inactive
C[C@@H]1CN([C@H](C)CO)C(=O)c2cc(NC(=O)C3CCCCC3)ccc2O[C@@H](C)CCCCO[C@H]1CN(C)Cc1ccccc1	inactive
C[C@@H]1CCCCO[C@@H](CN(C)Cc2ccc(C(F)(F)F)cc2)[C@@H](C)CN([C@@H](C)CO)C(=O)c2cc(NS(=O)(=O)c3ccccc3)ccc2O1	inactive
C[C@@H]1CN([C@@H](C)CO)C(=O)Cc2cc(NC(=O)Nc3ccc(F)cc3)ccc2O[C@H]1CN(C)Cc1ccc(Oc2ccccc2)cc1	inactive
C[C@@H]1CN([C@@H](C)CO)C(=O)Cc2cc(NS(=O)(=O)c3cn(C)cn3)ccc2O[C@H]1CN(C)C	inactive
COc1ccc(S(=O)(=O)N(C)C[C@@H]2Oc3ccc(N(C)C)cc3CC(=O)N([C@@H](C)CO)C[C@H]2C)cc1	inactive
O=C(C[C@@H]1CC=CC[C@H](NC(=O)OCC2c3ccccc3-c3ccccc32)C(=O)O[C@@H](c2ccccc2)CNC1=O)N[C@@H](CO)Cc1ccccc1	active
C[C@H](CO)N1C[C@H](C)[C@H](CN(C)Cc2ccc(C(F)(F)F)cc2)Oc2c(NC(=O)Nc3ccccc3)cccc2C1=O	inactive
COc1ccc(S(=O)(=O)Nc2ccc3c(c2)CC(=O)N([C@@H](C)CO)C[C@H](C)[C@@H](CN(C)Cc2ccc(Oc4ccccc4)cc2)O3)cc1	active
Cc1cc2nc3ccc(N(C)C)cc3[s+]c2cc1N.[Cl-]	active
C[C@@H]1CN([C@@H](C)CO)C(=O)c2cc(NC(=O)CCC(F)(F)F)ccc2O[C@@H](C)CCCCO[C@H]1CN(C)C(=O)Nc1cccc2ccccc12	active
COc1ccc(CN(C)C[C@@H]2OCCCC[C@H](C)Oc3ccc(NC(=O)C4CCCCC4)cc3C(=O)N([C@@H](C)CO)C[C@H]2C)cc1	inactive
CC(=O)NCCn1cccc1	inactive
C[C@H](CO)N1C[C@H](C)[C@@H](CN(C)C(=O)Nc2cccc3ccccc23)OCCCC[C@H](C)Oc2ccc(NC(=O)c3ccncc3)cc2C1=O	inactive
C[C@@H]1CN([C@@H](C)CO)C(=O)Cc2cc(NC(=O)Nc3ccc(C(F)(F)F)cc3)ccc2O[C@H]1CN(C)S(C)(=O)=O	inactive
C[C@@H]1CN([C@@H](C)CO)S(=O)(=O)c2ccc(C#Cc3ccccc3)cc2O[C@@H]1CN(C)C(=O)CN(C)C	inactive

SMILES	cytotoxicity call
C[C@@H](NC(=O)C[C@H]1CC[C@@H](NC(=O)CN2CCOCC2)[C@@H](CO)O1)c1ccccc1	inactive
C[C@@H]1CN([C@@H](C)CO)C(=O)c2cccc(NC(=O)c3ccc(-c4nccs4)cc3)c2O[C@@H]1CN(C)Cc1ccc(C(F)(F)F)cc1	inactive
C[C@H](CO)N1C[C@H](C)[C@H](CN(C)Cc2ccccc2)Oc2ccc(NS(=O)(=O)c3cn(C)cn3)cc2CC1=O	inactive
O=C(C[C@H]1C=C[C@H](NC(=O)Nc2ccc3c(c2)OCO3)[C@@H](CO)O1)NCCCN1CCOCC1	inactive
C[C@@H]1CN([C@H](C)CO)C(=O)Cc2cc(NC(=O)Nc3ccc(C(F)(F)F)cc3)ccc2O[C@@H]1CN(C)Cc1ccc(-c2ccccc2)cc1	active
CC(C)NC(=O)N(C)C[C@@H]1Oc2ccc(NC(=O)Cc3ccccc3)cc2C(=O)N([C@@H](C)CO)C[C@@H]1C	inactive
COc1ccc(S(=O)(=O)Nc2ccc3c(c2)C(=O)N([C@H](C)CO)C[C@H](C)[C@@H](CN(C)Cc2ccc(C(F)(F)F)cc2)OCCCC[C@@H](C)O3)cc1	active
C[C@@H]1CN([C@@H](C)CO)C(=O)c2cccc(NC(=O)C3CCCCC3)c2O[C@H]1CN(C)Cc1ccc(Oc2ccccc2)cc1	inactive
CCc1nccn1CC(=O)N[C@H]1C[C@@H](C(=O)OC)N(C)C1	inactive
O=c1[nH]cc(/N=C/c2ccncc2)c(=O)[nH]1	inactive
Cn1c(=O)c2c(ncn2CC(=O)O)n(C)c1=O	inactive
O=C(O[C@@H]1O[C@@H]2COC(=O)c3cc(O)c(O)c(O)c3-c3c(cc(O)c(O)c3O)C(=O)O[C@H]2[C@H](OC(=O)c2cc(O)c(O)c(O)c2)[C@H]1OC(=O)c1cc(O)c(O)c(O)c1)c1cc(O)c(O)c(O)c1	active
CO[C@H](CN(C)S(=O)(=O)c1cccc(Cl)c1)[C@@H](C)CN([C@H](C)CO)S(=O)(=O)c1ccc(Cl)cc1	inactive
C[C@@H]1CN([C@H](C)CO)C(=O)c2cc(NC(=O)Nc3cccc4ccccc34)ccc2O[C@@H]1CN(C)Cc1ccc(-c2ccccc2)cc1	inactive
COc1ccc(C#Cc2ccc([C@@H]3[C@H]4CN(S(=O)(=O)c5cn(C)cn5)CCCCN4[C@H]3CO)cc2)cc1	inactive
CC(C)NC(=O)N(C)C[C@@H]1Oc2ccc(NS(=O)(=O)c3cccs3)cc2C(=O)N([C@H](C)CO)C[C@@H]1C	inactive
COc1ccc(CN(C)C[C@@H]2OCCCC[C@@H](C)Oc3ccc(NC(=O)Nc4ccc(F)cc4)cc3C(=O)N([C@@H](C)CO)C[C@H]2C)cc1	inactive
CCCCCCCCCCCCCCCCOCCCOP(=O)(O)CO[C@H](CO)Cn1ccc(N)nc1=O	inactive
C[C@@H]1CCCCO[C@@H](CN(C)Cc2ccc(Cl)c(Cl)c2)[C@H](C)CN([C@@H](C)CO)C(=O)c2cc(NS(=O)(=O)c3ccccc3)ccc2O1	active
